Screening data (PubChem)
Compounds with a hit are over-represented: about 3.5% of the library has one in this group of screens.
NS1 function inh – qHTS Assay for Inhibitors of Influenza NS1 Protein Function. Potency, µM (series often up to 46.1 µM). 270,000 compounds, 0.4% hits; calls by dose curve; note: actives are rising curves; nearly all actives have a fitted effect of over 50% in size
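Recovery from NS1-induced slow growth read by OD600 in budding yeast switched to galactose assay medium (pH 6.0, -URA) at 1:100 dilution. Compound 23 nl per well; the matching strain lacking NS1 serves as control.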
Tb PYK inh – qHTS of Trypanosoma Brucei Inhibitors; pyruvate kinase (Trypanosoma brucei), Q57TT1; TbPYK enzyme, Kinase-Glo Plus ATP luminescence, 45 min; Potency, µM (top dose mostly 76.8 µM), usual class: inhibitors; 410,000 compounds, 0.12% hits; AID 624173, 2012; note: nearly all actives have a fitted effect of over 50% in size
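Readout: single end-point luminescence (Kinase-Glo Plus, 10 min). Reaction conditions were TbPYK/substrate plus 130 uM ADP, 45 min at RT, pH 7.2 TEA buffer. No-enzyme wells served as controls, and data were normalized before concentration-response fitting.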
FBPA Giardia inh – qHTS Assay for Inhibitors of Fructose-1,6-bisphosphate Aldolase from Giardia Lamblia | A8B2U2 | purified Giardia FBPA | Potency, µM (highest dose often 59.6 µM), most hits filed as inhibitors | 290,000 compounds, 0.71% hits; note: nearly all actives have a fitted effect of over 55% in size
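Giardia FBPA (40 nM reagent) was preincubated 10 min at RT with compound (up to 57.5 uM final), then substrate plus GAPDH/TPI/NAD/arsenate coupling system with diaphorase/resazurin was added; resorufin fluorescence (525/598 nm) was read after 20 min.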
Sm TGR block – qHTS Assay for the Inhibitors of Schistosoma Mansoni Peroxiredoxins; 360,000 compounds, 3% hits; purified TGR, DTNB reduction, TNB absorbance 405 nm; Schistosoma mansoni thioredoxin glutathione reductase (TGR), Q962Y6; Potency, µM (series often up to 114 µM), hits mostly inhibitors; note: nearly all actives have a fitted effect of over 60% in size
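TGR 20 nM + NADPH 100 uM (dispensed conc.), cpd preinc 15 min RT; start with NADPH (500 uM addition) then DTNB (15 mM addition). Kinetic TNB absorbance, 405 nm filter. Four-parameter Hill fit across titration.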
RE007 growth inh – qHTS Assay for Inhibitors of the HIV-1 protein Vpr; S. pombe RE007 Vpr strain, BacTiter-Glo ATP luminescence, 24 h; Potency, µM (highest dose often 92.2 µM), actives largely listed as inhibitors; 360,000 compounds, 0.21% hits; AID 651644, 2012; active = well fitted falling curve with a large enough effect; inconclusive = small, poorly fitted or top-dose-only effect; inactive = no such curve, though single readings can be large or run the other way; note: nearly all actives have a fitted effect of over 50% in size
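Fission yeast strain RE007, carrying one chromosomally integrated HIV-1 vpr copy, was seeded at OD 0.01 in PMG+AL medium with 23 nL pinned compound. After 24 h at 30 °C and 99% humidity, viability was read by BacTiter-Glo luminescence.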
LmPK inhibitor – qHTS Assay for Inhibitors of Leishmania Mexicana Pyruvate Kinase (LmPK) | Q27686 | purified LmPK, Kinase-Glo ATP luminescence, 1 h | Potency, µM (titrated, usually from 57.5 µM), actives largely listed as inhibitors | 290,000 compounds, 0.37% hits | AID 1721, 2009
Target sequence (Q27686 whole entry, looked up): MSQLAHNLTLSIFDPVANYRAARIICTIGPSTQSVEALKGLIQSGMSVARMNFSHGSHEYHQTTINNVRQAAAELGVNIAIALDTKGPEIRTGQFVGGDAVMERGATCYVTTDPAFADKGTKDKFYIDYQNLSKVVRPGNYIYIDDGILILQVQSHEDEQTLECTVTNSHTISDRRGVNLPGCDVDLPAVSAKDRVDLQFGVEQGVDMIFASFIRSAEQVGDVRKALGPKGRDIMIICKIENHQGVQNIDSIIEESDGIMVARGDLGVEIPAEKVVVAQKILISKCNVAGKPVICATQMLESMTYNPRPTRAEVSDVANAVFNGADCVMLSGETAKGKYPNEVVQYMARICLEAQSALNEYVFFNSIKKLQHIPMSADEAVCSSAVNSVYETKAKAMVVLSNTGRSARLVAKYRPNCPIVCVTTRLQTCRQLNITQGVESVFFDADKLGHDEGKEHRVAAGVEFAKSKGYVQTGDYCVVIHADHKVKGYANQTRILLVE
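Purified LmPK (0.1 nM) with 0.5 mM PEP and 0.1 mM ADP in imidazole buffer pH 7.2 with MgCl2/KCl, 1 h at room temperature. ATP formed was read by luciferase luminescence and normalized to no-enzyme and uninhibited controls.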
A number is an active result; [ ] = dose if it differs, or a comment. Unless noted, calls come from the whole dose curve; as a rule, active = well fitted curve in the direction sought with a large enough effect; inconclusive = small, poorly fitted or top-dose-only effect, or another doubt; inactive = no such curve, though single readings can be large; an effect the other way counts as inactive or inconclusive.

CCCOC(=O)c1ccc(NC(=O)C2C3C=CC(O3)C2C(=O)O)cc1 (stereo not drawn) was read as NS1 function inh inactive, Tb PYK inh inactive, FBPA Giardia inh inactive, Sm TGR block 20µM, RE007 growth inh 13µM and LmPK inhibitor inactive.
Screening O=C(c1ccco1)N1CCN(c2nc(C3CC3)nc3sc4c(c23)CCCC4)CC1 returned NS1 function inh inactive, Tb PYK inh inactive, FBPA Giardia inh inactive, Sm TGR block 40µM, RE007 growth inh inactive and LmPK inhibitor inactive.
For CCc1ccc(-c2nc3c(c(SCc4ccc(F)cc4)n2)Cc2c(CO)cnc(C)c2O3)cc1 the results were Tb PYK inh inactive and Sm TGR block inactive.
O=C1CC[C@H](C(=O)N2CCCCC2)N1 was read as Tb PYK inh inactive.
COc1ccc(OCc2n[nH]c(=S)n2Cc2ccco2)cc1 was read as NS1 function inh inactive, Tb PYK inh 2.8µM, FBPA Giardia inh inactive, Sm TGR block inactive, RE007 growth inh inactive and LmPK inhibitor inactive.
CC(C)c1cc(C(=O)NCc2ccco2)no1 was read as NS1 function inh inconclusive, Tb PYK inh inactive, FBPA Giardia inh inactive, Sm TGR block 50µM, RE007 growth inh inactive and LmPK inhibitor inactive.
CCOC(=O)c1cnc2ccc(Br)cc2c1NCCCN1CCOCC1 was read as NS1 function inh inactive, Tb PYK inh inactive, FBPA Giardia inh inactive, Sm TGR block 45µM, RE007 growth inh inactive and LmPK inhibitor inactive.
For S=c1[nH]nc(-c2ccccc2)n1CC1CCCO1 (stereo not drawn) the results were NS1 function inh inactive, Tb PYK inh inconclusive, FBPA Giardia inh inactive, Sm TGR block inactive, RE007 growth inh inactive and LmPK inhibitor inactive.
`COc1ccc(N/C=C2\CCc3ccccc3C2=O)cc1` gave NS1 function inh inactive, Tb PYK inh inconclusive, FBPA Giardia inh 11µM, Sm TGR block 40µM, RE007 growth inh inconclusive and LmPK inhibitor 13µM.
For O=C(Nc1nc(-c2ccc(Cl)s2)cs1)c1ccco1 the results were Tb PYK inh inactive, FBPA Giardia inh inactive, Sm TGR block 39.8µM, RE007 growth inh inconclusive and LmPK inhibitor inactive.
For O=C(c1ccco1)N1CCN(S(=O)(=O)c2cccs2)CC1 the results were NS1 function inh inactive, Tb PYK inh inactive, FBPA Giardia inh inactive, Sm TGR block inactive, RE007 growth inh inactive and LmPK inhibitor inactive.
Screening Cc1ccc(N2CC(NC(=O)c3ccccc3Br)CC2=O)cc1 (stereo not drawn) returned Tb PYK inh inactive and Sm TGR block inactive.
CN1C(=O)N(C)C(=O)C2(Cc3c(ccc4ccccc34)N(C)C2)C1=O was read as NS1 function inh inactive, Tb PYK inh inactive, FBPA Giardia inh inconclusive, Sm TGR block inactive, RE007 growth inh inactive and LmPK inhibitor inactive.
CCOC(=O)[C@]1(C#N)[C@@H]2C=CC(C(C)=O)=CN2[C@@H](C(N)=O)[C@@H]1c1ccsc1 was read as NS1 function inh inactive, Tb PYK inh inactive, FBPA Giardia inh inconclusive, Sm TGR block 39.8µM, RE007 growth inh inactive and LmPK inhibitor inactive.
For O=C(NCCS(=O)(=O)N1CCN(c2cccc(Cl)c2)CC1)C(c1ccccc1)c1ccccc1 the results were Tb PYK inh inactive and Sm TGR block inactive.
`COc1cc(-c2nc(S(=O)(=O)c3ccc(Cl)cc3)c(N3CCOCC3)o2)cc(OC)c1OC` gave NS1 function inh inactive, Tb PYK inh inactive, FBPA Giardia inh inactive, Sm TGR block inconclusive, RE007 growth inh inactive and LmPK inhibitor inactive.
For CN(C)c1ccc(CNc2nc(-c3ccco3)nn2C(=O)c2cccc([N+](=O)[O-])c2)cc1 the results were Tb PYK inh inactive and Sm TGR block inactive.
For Cc1ccc2onc(CNC(=O)N3CCN(c4cccc(C)c4C)CC3)c2c1 the results were Tb PYK inh inactive and Sm TGR block inactive.
`CCC1CN(C(=O)C2CCN(S(=O)(=O)c3c(C)noc3/C=C/c3ccccc3F)CC2)c2cc(Cl)ccc2O1` (stereo not drawn) gave Tb PYK inh inactive and Sm TGR block inactive.
